Screening data: PubChem, several laboratories
Mtb FBA inh: inhibits M. tuberculosis FBA enzyme; inhibition, % at 1 µM; 2.3% of 360,000 active; P9WQA3; AID 588726; purified M. tuberculosis FBA, fluorescence read-out; in the data active = inhibition above about 27%;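 also: 0% = vehicle and 100% = reference inhibitor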
Target sequence (P9WQA3 whole entry, looked up): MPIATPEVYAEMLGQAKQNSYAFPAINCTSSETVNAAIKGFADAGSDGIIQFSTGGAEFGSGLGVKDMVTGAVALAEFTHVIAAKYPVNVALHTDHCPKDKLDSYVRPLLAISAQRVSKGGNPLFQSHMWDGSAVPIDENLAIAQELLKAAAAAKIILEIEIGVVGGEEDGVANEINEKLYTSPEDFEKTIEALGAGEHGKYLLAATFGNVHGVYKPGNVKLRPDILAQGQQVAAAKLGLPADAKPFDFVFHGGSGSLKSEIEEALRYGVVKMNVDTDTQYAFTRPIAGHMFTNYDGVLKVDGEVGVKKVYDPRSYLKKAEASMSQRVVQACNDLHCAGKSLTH
BoNT A protease: BoNT A light chain protease inhibition. multiplex microsphere protease substrate cleavage, flow cytometry. inhibition, % at 10 µM. 0.17% of 360,000 active. AID 588499; also: plate controls were buffer without enzyme for full effect and enzyme alone for no effect
Anthrax LF inh2: blocks Bacillus anthracis lethal factor protease. P15917. multiplex microsphere protease cleavage assay, LF. inhibition, % at 10 µM. 0.12% of 360,000 active; also: plate controls were buffer without enzyme for full effect and enzyme alone for no effect
Bead autofluor: compound fluorescence in toxin protease inhibitor counterscreen | compound autofluorescence counterscreen, microsphere flow cytometry; active compounds read high | 3.1% of 360,000 active | fluorescence intensity (concentration not given with the values); in the data active = fluorescence intensity above about 16000; inconclusive = no clear call, values can overlap the other calls
GDH-TPI inh: inhibits GDH-TPI coupling enzymes, artifact for Mtb FBA screen; GDH-TPI coupled enzyme counterscreen, NADH absorbance; inhibition, % at 4.8 µM; 1.2% of 360,000 active; in the data active = inhibition above about 30%;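 also: 0% = DMSO wells and 100% = wells lacking the enzyme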
BoNT F protease: BoNT F light chain protease inhibition. 0.22% of 360,000 active. AID 588497. inhibition, % at 10 µM. Multiplex microsphere protease cleavage assay, flow cytometry; in the data active = inhibition above about 35%, passing the limit was not always enough; inconclusive = no clear call, values can overlap the other calls; also: plate controls were buffer without enzyme for full effect and enzyme alone for no effect
* = called active by the depositor; ? = inconclusive; · = no result given; + = active, no number; ! = a repeat was not active. The list is not random: actives were taken first. Their share in the collection is about 6.7%. Rule as the data show it, unless noted: active = inhibition above about 30%; inconclusive = no clear call, values can overlap the other calls; inactive = below that.

SMILES	Mtb FBA inh	BoNT A protease	Anthrax LF inh2	Bead autofluor	GDH-TPI inh	BoNT F protease
Cc1[nH]c(=O)[nH]c1C(=O)CCCCC(=O)OCC(=O)Nc1ccccn1	-2	9	-1	4438	-5	70*
O=C(NCCC1=CCCCC1)c1cnc2n(c1=O)CCS2	6	-3	-9	24855*	3	-3
COc1ccc(CCNC(=O)CSc2nc(=O)n3cccc(C)c3n2)cc1OC	5	-1	2	?	10	-4
O=C1Nc2cccnc2N(C(=O)CCl)c2ccccc21	3	-4	-11	3857	-1	-32
CCCCOC(=O)C1=C(C)Nc2ncnn2C1c1ccc(OC)c(OC)c1 (stereo unspecified)	-2	?	-1	21510*	14	-9
COc1cc(C2=NOC(C(=O)N3CCCCCC3)C2)cc(OC)c1OC (stereo unspecified)	-3	4	-4	15348	5	8
Cc1ccc(CN2CC[C@H]3C=CCc4cccc(c43)C2)cc1	2	-1	-2	4018	1	-6
Cc1cccc(C(=O)N2CCCC(c3nc(-c4ccc(C)o4)no3)C2)c1 (stereo unspecified)	1	1	4	5548	-5	6
CCOc1ccccc1NC=C1C(=O)OC(C)(C)OC1=O	-1	-1	1	4733	41*	-2
CCc1cc2c(=O)c(-c3nc4ccccc4n3C)c(C)oc2c(CN(CC)CC)c1O	14	0	0	?	16	-5
Cc1ccc(S(=O)(=O)Nc2ccccc2F)cc1C(=O)NCCCN1CCCC1=O	-1	-1	-2	22774*	-6	-1
COc1ccc2c(C)cc(SCC(=O)NC3CCCCC3)nc2c1	2	0	-8	2950	24	-6
Cc1cccc(CCNC(=O)C2CCN(S(=O)(=O)c3cccc4cccnc34)CC2)c1	-1	-1	0	4711	0	-1
CCCOc1ccc(C(=O)c2nc3c(n2O)CCCCC3)cc1	-1	1	4	23225*	31*	-5
Cc1ccc(-c2noc(CCCC(=O)NCC3CCCO3)n2)cc1 (stereo unspecified)	-5	2	2	4915	-9	8
COc1ccc(C(CNC(=O)c2ccc(OCc3c(C)noc3C)cc2)N2CCCC2)cc1 (stereo unspecified)	3	-5	-2	17256*	-2	7
Cc1nn(C2CCOC(C)(C)C2)c2c1C(c1ccc(OC(C)C)cc1)SCC(=O)N2 (stereo unspecified)	3	0	0	21930*	8	-2
COc1ccc(CCNC(=O)COc2cc(C)cc3oc(=O)cc(C)c23)cc1	3	-1	0	5311	6	0
O=c1cc(-c2ccc(O)cc2)oc2ccccc12	3	0	0	5712	22	-7
CCCSc1nnc(CSc2nc3ccccc3s2)n1-c1ccccc1	0	-1	-3	17205*	11	-6
COc1ccc2sc(-c3ccc(S(C)(=O)=O)cc3)c(C(=O)NCCCN3CCCC3=O)c2c1	5	0	-4	3701	32*	1
Cn1c(SCc2ccccc2Cl)nnc1-c1cnccn1	-3	3	-5	15326	8	3
CCCCCc1c(O)nc(SCCN(CC)CC)[nH]c1=O	0	-1	-4	3495	2	-6
CCOC(=O)c1nc2sc(C)c(C)c2c(=O)[nH]1	126*	1	-1	10063	14	6
O=C(CN1CCc2ccccc2C1)Nc1ccccc1N1CCCCCC1	4	0	-3	23403*	-2	-3
SMILES	Mtb FBA inh	BoNT A protease	Anthrax LF inh2	Bead autofluor	GDH-TPI inh	BoNT F protease
CCOc1ccccc1-n1cnc2cc(C(=O)NCc3ccco3)ccc21	7	0	-1	2848	-10	-10
COCCOC(=O)c1c(C)n(C)c2ccc(OC(=O)N(C)C)cc12	2	-1	0	22829*	11	-4
COc1ccc(C(=O)N2CCN(S(=O)(=O)c3ccc(F)cc3)CC2)cc1OC	0	0	-1	2477	6	-1
O=C(CC(=O)c1c(F)cccc1Cl)c1ccccc1O	10	0	-10	3615	33*	20
C/C(N)=C(/C#N)C(=O)CSc1nnc(Nc2cccc(C)c2)s1	-1	0	0	17498*!	11	0
Cn1ccc2c(-c3ccc(C(=O)O)cc3)cc3c(c21)C1CCC3O1 (stereo unspecified)	+	0	3	5206	·	3
Cc1nnc2c(N(C)S(=O)(=O)c3ccccc3)nc3ccccc3n12	4	-1	-1	5869	7	-3
NC(=O)Cn1c(=O)n(Cc2ccco2)c(=O)c2c3c(sc21)CCCCC3	1	?	-1	18631*	-4	8
COC(=O)c1ccc(COc2ccc(/C=N/Nc3nc(C)cc(=O)[nH]3)cc2)cc1	0	0	-3	?	36*	-12
Cn1c(CN2CCCC2)nc2cc(NC(=O)c3ccc(Cl)cc3)ccc21	0	1	-6	3884	4	0
COc1ccc(Cn2c(SCc3ccccc3C)nc3cc(OC)c(OC)cc3c2=N)cc1	3	·	·	·	2	·
Cc1ccccc1OCCCn1cc(C(=O)C(=O)N2CCOCC2)c2ccccc21	152*	0	-1	3155	11	0
N/C(CN1CCCC1=O)=N\O	3	-4	0	24371*	-7	-4
CCCSC1=C(C#N)C(c2ccc(Cl)cc2Cl)CC(=O)N1 (stereo unspecified)	1	-3	-1	24553*	6	-5
COc1ccccc1NS(=O)(=O)c1ccc(OC)c([N+](=O)[O-])c1	3	0	0	4466	-8	-6
CNCc1ccccc1OCC(=O)Nc1ccccc1OC	1	-4	-2	17627*	3	-5
CC(=O)Nc1ccc(SCc2c(C)noc2C)cc1	-1	0	30*	3175	6	27
Cc1oc(-c2ccccc2F)nc1CS(=O)(=O)CC(=O)NCCCc1ccccc1	1	0	-1	6497	-10	4
CCOc1ccc(NS(=O)(=O)c2cc(C(=O)N3CC(C)OC(C)C3)ccc2C)cc1 (stereo unspecified)	0	0	0	?	0	-14
COc1cccc(Oc2coc3cc(OC(=O)N4CCOCC4)ccc3c2=O)c1	-3	0	-1	2179	-3	-6
COc1ccc(-c2ccc(C(=O)Nc3ccc(OC)nc3)c3occc23)c(C)c1	-2	0	-6	3467	-8	-7
O=C(CN(c1ccc(F)cc1)S(=O)(=O)c1ccc2c(c1)OCCO2)NCC1CCCO1 (stereo unspecified)	4	1	2	22449*	6	1
CCOC(=O)Cn1c(=O)oc2cc(S(=O)(=O)NCCc3ccc(OCC)c(OCC)c3)ccc21	0	?	1	22861*	3	1
CCC(C)NC(=O)c1cc2cc3ccc(OC)cc3nc2o1 (stereo unspecified)	+	-1	8	5775	21	-23
Cn1c(SCC(=O)N2CCCc3ccccc32)nnc1-c1cccs1	-2	-1	-4	23321*	-10	1
